Laboratory results taken from PubChem BioAssay (NCI).
The panel holds about 79,000 compounds, 15% with a hit somewhere; the sample as a whole holds those more often. Activity calls are given as the source filed them. Cut-off read from the data, not from the text of the source: active = growth inhibition above about 70%; inactive = the rest.

Legend:
[1] = NCI Yeast Anticancer Drug Screen. Data for the rad50 strain (AID 155);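 note: 0% = growth of vehicle-only cultures of the same strain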; details: S. cerevisiae rad50 strain growth inhibition, stronger effect = higher value
Procedure, shortened: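 Vehicle-treated cultures provide the reference for the growth inhibition reported for compound-exposed, repair-deficient yeast.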

[2] = NCI Yeast Anticancer Drug Screen. Data for the mec2-1 strain (AID 157); details: S. cerevisiae mec2-1 strain, stronger effect = higher value
Procedure, shortened: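 Cells of the genetically defined mec2-1 yeast strain are incubated with test compound. Inhibition of growth is calculated against vehicle-treated controls.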

[3] = NCI Yeast Anticancer Drug Screen. Data for the sgs1 mgt1 strain (AID 161);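 note: 0% = growth of cultures given vehicle only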; details: S. cerevisiae sgs1 mgt1 strain, stronger effect = higher value
Procedure, shortened: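 Genetically altered yeast, compound exposure, growth inhibition relative to vehicle.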

[4] = NCI Yeast Anticancer Drug Screen. Data for the cln2 rad14 strain (AID 165);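 note: 0% = growth equal to vehicle treated cultures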; details: S. cerevisiae cln2 rad14 strain, stronger effect = higher value
Procedure, shortened: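 The screen exposed genetically defined yeast (cln2 rad14) to test compounds and scored growth inhibition relative to vehicle-treated controls.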

[5] = NCI Yeast Anticancer Drug Screen. Data for the bub3 strain (AID 167); details: S. cerevisiae bub3 mutant strain, stronger effect = higher value
Procedure, shortened: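 Mutant yeast screening strain plus compound; vehicle-treated cultures serve as the 0% inhibition reference.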

[6] = NCI Yeast Anticancer Drug Screen. Data for the mlh1 rad18 strain (AID 175); details: S. cerevisiae mlh1 rad18 strain growth inhibition, stronger effect = higher value
Procedure, shortened: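 Compound-treated yeast growth, normalised to vehicle controls. Strain bears defined DNA repair mutations.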

[7] = at 5.0 µM (retest, dose inferred, filed as 0.5)
[8] = at 50.0 µM (retest, dose inferred, filed as 5.0)

Measured: growth inhibition

CCN(CC)C1Oc2cc3c(cc2C(c2ccc(OC)cc2)C1C)OCO3 (stereo not given)
inactive: [1]; [7] 2% | [2]; [7] -38% | [3]; [7] -48% | [4]; [7] 1% | [5]; [7] -34% | [6]; [7] -14%
active: [1]; [8] 96% | [1]; at 50.0 µM 82.3% | [2]; [8] 96% | [2]; at 50.0 µM 77.5% | [3]; [8] 95% | [3]; at 50.0 µM 89.3% | [4]; [8] 95% | [4]; at 50.0 µM 81% | [5]; [8] 98% | [5]; at 50.0 µM 84.5% | [6]; [8] 97% | [6]; at 50.0 µM 85.3%

Cc1ccc(C2(C)CC/C(=N/O)c3cc(C)c(C)cc32)cc1C (stereo not given)
active: [1]; [7] 72% | [1]; [8] 89% | [1]; at 50.0 µM 90.5% | [2]; [8] 88% | [2]; at 50.0 µM 90.8% | [3]; [8] 90% | [3]; at 50.0 µM 88.7% | [4]; [8] 91% | [4]; at 50.0 µM 91.2% | [5]; [7] 80% | [5]; [8] 92% | [5]; at 50.0 µM 87.9% | [6]; [7] 83% | [6]; [8] 92% | [6]; at 50.0 µM 90.5%
inactive: [2]; [7] 61% | [3]; [7] 66% | [4]; [7] 63%

Fc1ccc(C2SCc3nc4ccccc4n32)cc1Cl (stereo not given)
active: [1]; [8] 78% | [1]; at 50.0 µM 91.3% | [2]; [8] 72% | [2]; at 50.0 µM 93% | [3]; [8] 90% | [3]; at 50.0 µM 94.3% | [4]; at 50.0 µM 92.5% | [5]; [8] 88% | [5]; at 50.0 µM 91.8% | [6]; [8] 89% | [6]; at 50.0 µM 92.1%
inactive: [1]; [7] 32% | [2]; [7] 27% | [3]; [7] 37% | [4]; [7] 24% | [4]; [8] 69% | [5]; [7] 33% | [6]; [7] 41%

Clc1cc(Cl)c2c(c1)nc(Cl)c1cc(Cl)ccc12
inactive: [1]; [7] -13% | [1]; [8] 1% | [2]; [7] -13% | [2]; [8] 7% | [3]; [7] -5% | [3]; [8] 1% | [4]; [7] -1% | [4]; [8] 2% | [5]; [7] -5% | [5]; [8] 1% | [6]; [7] -14% | [6]; [8] -20%
active: [1]; at 50.0 µM 97% | [2]; at 50.0 µM 99% | [3]; at 50.0 µM 97.6% | [4]; at 50.0 µM 98.5% | [5]; at 50.0 µM 98.7% | [6]; at 50.0 µM 98.6%

NNc1cc(C(F)(F)F)nc2ccccc12
inactive: [1]; [7] -133% | [1]; [8] -80% | [1]; at 50.0 µM 35.5% | [2]; [7] -48% | [2]; [8] -46% | [2]; at 50.0 µM 3.1% | [3]; [7] -53% | [3]; [8] -48% | [3]; at 50.0 µM -21.1% | [4]; [7] -56% | [4]; [8] -88% | [4]; at 50.0 µM 34.1% | [5]; [7] -65% | [5]; [8] -75% | [5]; at 50.0 µM 1.45% | [6]; [7] -108% | [6]; [8] -95% | [6]; at 50.0 µM 64.8%

CC1COC(c2cn[nH]c2C(N)=O)C1O (stereo not given)
inactive: [1]; [7] -7% | [1]; [8] 13% | [1]; at 50.0 µM -0.5% | [2]; [7] 5% | [2]; [8] 15% | [2]; at 50.0 µM 21% | [3]; [7] 7% | [3]; [8] 14% | [3]; at 50.0 µM -6.4% | [4]; [7] -33% | [4]; [8] -18% | [4]; at 50.0 µM 39.4% | [5]; [7] 4% | [5]; [8] 24% | [5]; at 50.0 µM 0.85% | [6]; [7] 3% | [6]; [8] 16% | [6]; at 50.0 µM 7.65%

COC1(OC)C2(Cl)C(Cl)=C(Cl)C1(Cl)C1C2C2CC1(C(=O)O)c1ccccc12 (stereo not given)
active: [1]; at 50.0 µM 92% | [2]; at 50.0 µM 93.4% | [3]; at 50.0 µM 93% | [4]; at 50.0 µM 91.5% | [5]; at 50.0 µM 90.8% | [6]; at 50.0 µM 90.5%
inactive: [1]; [7] 29% | [1]; [8] 29% | [2]; [7] 23% | [2]; [8] 23% | [3]; [7] 17% | [3]; [8] 17% | [4]; [7] 26% | [4]; [8] 26% | [5]; [7] 26% | [5]; [8] 26% | [6]; [7] 41% | [6]; [8] 41%

CC(=O)Oc1c(C)cc([N+](=O)[O-])cc1[N+](=O)[O-]
active: [1]; [8] 99% | [1]; at 50.0 µM 99.7% | [2]; [8] 99% | [2]; at 50.0 µM 99.8% | [3]; [8] 99% | [3]; at 50.0 µM 99.8% | [4]; [8] 99% | [4]; at 50.0 µM 98.9% | [5]; [8] 99% | [5]; at 50.0 µM 99% | [6]; [8] 99% | [6]; at 50.0 µM 99.7%
inactive: [1]; [7] -11% | [2]; [7] 1% | [3]; [7] 11% | [4]; [7] 16% | [5]; [7] 9% | [6]; [7] 16%

O=[N+]([O-])c1ccc(O)c(C=Nc2ccccc2)c1
active: [1]; at 50.0 µM 74.3% | [4]; at 50.0 µM 79.5% | [6]; at 50.0 µM 82.8%
inactive: [1]; [7] -114% | [1]; [8] 31% | [2]; [7] -50% | [2]; [8] -21% | [2]; at 50.0 µM 69.5% | [3]; [7] -51% | [3]; [8] 0% | [3]; at 50.0 µM 64% | [4]; [7] -57% | [4]; [8] -6% | [5]; [7] -71% | [5]; [8] -41% | [5]; at 50.0 µM 54.6% | [6]; [7] -96% | [6]; [8] -16%

Cc1cc(CC(O)(C(F)(F)F)C(F)(F)F)cc(CC(O)(C(F)(F)F)C(F)(F)F)n1
active: [1]; [8] 99% | [1]; at 50.0 µM 99.2% | [2]; [8] 98% | [2]; at 50.0 µM 98.5% | [3]; [8] 98% | [3]; at 50.0 µM 98.2% | [4]; [8] 98% | [4]; at 50.0 µM 98% | [5]; [8] 99% | [5]; at 50.0 µM 99.2% | [6]; [8] 99% | [6]; at 50.0 µM 99%
inactive: [1]; [7] 12% | [2]; [7] 5% | [3]; [7] -3% | [4]; [7] 9% | [5]; [7] -16% | [6]; [7] 6%
